# Columns and labels:
# Assay in all cases: DAPPL (digital affinity profiling via proximity ligation, sequencing); 10 mM Tris-HCl pH 7.5, 50 mM NaCl, 1 mM DTT, 4% glycerol, room temperature, 30 min; GST-TFs on glutathione beads, 16-mer random dsDNA library, 0.1% formaldehyde crosslink after washing; high values mean tight binding
# [1] = molecular target: T1, FEV (Homo sapiens, UniProt Q99581 1-238); details: protein: recombinant; tags: N-terminal GST; dsDNA, one strand shown
# T1 sequence: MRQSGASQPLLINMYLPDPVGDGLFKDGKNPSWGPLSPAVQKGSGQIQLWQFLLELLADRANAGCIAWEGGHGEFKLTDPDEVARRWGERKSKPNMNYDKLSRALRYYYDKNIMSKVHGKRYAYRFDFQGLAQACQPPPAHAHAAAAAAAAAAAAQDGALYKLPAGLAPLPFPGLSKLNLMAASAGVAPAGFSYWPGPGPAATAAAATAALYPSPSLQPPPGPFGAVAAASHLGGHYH
# Summary of the method: (§1)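 Human transcription factors fused to GST were expressed in yeast, captured on glutathione beads, given DNA barcodes and pooled with a GST-only negative control. Pools were incubated with 200 nmole of a 16-mer random double-stranded DNA library in Tris/NaCl/DTT/glycerol buffer at room temperature for 30 min. They were then washed, crosslinked with 0.1% formaldehyde, proximity-ligated (BsaI/T4 ligase, 1 h, 37 °C), PCR-amplified and sequenced on an Illumina NextSeq500. Binding signal is each 6-mer's read frequency for a factor divided by its frequency for the GST control.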
# [2] = molecular target: ETV5 (Homo sapiens, UniProt P41161 1-510); details: protein: recombinant; tags: N-terminal GST; dsDNA, one strand shown
# ETV5, sequence (P41161 whole entry): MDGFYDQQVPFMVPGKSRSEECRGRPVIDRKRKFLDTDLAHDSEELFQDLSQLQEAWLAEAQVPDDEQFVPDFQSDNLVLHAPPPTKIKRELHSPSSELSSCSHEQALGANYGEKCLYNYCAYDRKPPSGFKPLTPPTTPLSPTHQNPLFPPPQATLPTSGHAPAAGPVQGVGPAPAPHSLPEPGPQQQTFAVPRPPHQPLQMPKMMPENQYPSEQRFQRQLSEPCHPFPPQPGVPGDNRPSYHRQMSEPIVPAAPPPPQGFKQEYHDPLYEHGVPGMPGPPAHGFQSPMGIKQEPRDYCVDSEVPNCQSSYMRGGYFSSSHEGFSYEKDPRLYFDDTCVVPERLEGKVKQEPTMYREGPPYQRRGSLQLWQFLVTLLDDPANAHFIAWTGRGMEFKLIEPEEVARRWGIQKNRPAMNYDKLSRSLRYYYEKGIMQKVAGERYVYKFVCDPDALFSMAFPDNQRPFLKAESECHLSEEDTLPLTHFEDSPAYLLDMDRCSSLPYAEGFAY
# Summary of the method: as §1
# [3] = molecular target: HSF1 (Homo sapiens, UniProt Q00613 1-529); details: protein: recombinant; tags: N-terminal GST; chain copies: 3; dsDNA, one strand shown
# HSF1, sequence (Q00613 whole entry): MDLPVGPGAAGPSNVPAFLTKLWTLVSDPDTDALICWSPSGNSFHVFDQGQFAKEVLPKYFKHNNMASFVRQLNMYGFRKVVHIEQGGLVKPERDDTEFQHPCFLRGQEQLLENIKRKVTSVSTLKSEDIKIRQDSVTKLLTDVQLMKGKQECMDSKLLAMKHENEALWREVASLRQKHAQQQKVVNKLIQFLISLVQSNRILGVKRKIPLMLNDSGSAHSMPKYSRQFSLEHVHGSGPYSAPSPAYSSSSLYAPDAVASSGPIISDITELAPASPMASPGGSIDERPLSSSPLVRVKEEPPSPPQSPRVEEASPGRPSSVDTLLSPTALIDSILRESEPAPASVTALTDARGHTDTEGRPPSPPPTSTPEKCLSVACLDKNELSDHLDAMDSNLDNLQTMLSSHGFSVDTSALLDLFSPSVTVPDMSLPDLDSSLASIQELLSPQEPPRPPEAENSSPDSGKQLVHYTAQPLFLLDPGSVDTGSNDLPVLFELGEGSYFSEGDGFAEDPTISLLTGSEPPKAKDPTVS
# Summary of the method: as §1
# [4] = molecular target: T2, SPIC (Homo sapiens, UniProt Q8N5J4 1-248); details: protein: recombinant; tags: N-terminal GST; dsDNA, one strand shown
# T2 sequence: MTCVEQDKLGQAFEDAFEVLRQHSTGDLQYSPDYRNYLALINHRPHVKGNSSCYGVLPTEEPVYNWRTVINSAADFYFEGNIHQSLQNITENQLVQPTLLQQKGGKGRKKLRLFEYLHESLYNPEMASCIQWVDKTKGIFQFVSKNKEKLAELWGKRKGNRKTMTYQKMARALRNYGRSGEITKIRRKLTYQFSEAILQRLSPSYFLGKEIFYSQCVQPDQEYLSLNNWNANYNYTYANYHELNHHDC
# Summary of the method: as §1
# [5] = molecular target: ELF4 (Homo sapiens, UniProt Q99607 1-663); details: protein: recombinant; tags: N-terminal GST; dsDNA, one strand shown
# ELF4, sequence (Q99607 whole entry): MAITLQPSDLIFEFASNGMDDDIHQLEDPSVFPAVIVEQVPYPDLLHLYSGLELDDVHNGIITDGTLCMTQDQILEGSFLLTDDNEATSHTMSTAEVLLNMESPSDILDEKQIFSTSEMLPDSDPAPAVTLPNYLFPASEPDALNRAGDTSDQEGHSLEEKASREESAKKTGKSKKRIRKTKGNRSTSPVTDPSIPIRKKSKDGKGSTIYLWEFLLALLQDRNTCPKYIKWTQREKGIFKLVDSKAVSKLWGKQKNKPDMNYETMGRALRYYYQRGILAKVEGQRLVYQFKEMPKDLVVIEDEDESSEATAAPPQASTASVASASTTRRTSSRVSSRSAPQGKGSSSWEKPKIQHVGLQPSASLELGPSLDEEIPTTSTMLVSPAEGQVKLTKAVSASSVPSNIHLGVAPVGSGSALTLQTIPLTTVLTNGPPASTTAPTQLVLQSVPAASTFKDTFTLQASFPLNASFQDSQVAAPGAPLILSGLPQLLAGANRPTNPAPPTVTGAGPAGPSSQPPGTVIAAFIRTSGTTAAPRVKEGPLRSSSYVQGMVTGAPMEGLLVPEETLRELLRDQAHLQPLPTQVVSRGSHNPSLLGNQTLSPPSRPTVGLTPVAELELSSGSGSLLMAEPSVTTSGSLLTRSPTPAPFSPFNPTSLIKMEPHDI
# Summary of the method: as §1
# [6] = molecular target: T3, ELK4 (Homo sapiens, UniProt P28324-2 1-405); details: protein: recombinant; tags: N-terminal GST; dsDNA, one strand shown
# T3 sequence: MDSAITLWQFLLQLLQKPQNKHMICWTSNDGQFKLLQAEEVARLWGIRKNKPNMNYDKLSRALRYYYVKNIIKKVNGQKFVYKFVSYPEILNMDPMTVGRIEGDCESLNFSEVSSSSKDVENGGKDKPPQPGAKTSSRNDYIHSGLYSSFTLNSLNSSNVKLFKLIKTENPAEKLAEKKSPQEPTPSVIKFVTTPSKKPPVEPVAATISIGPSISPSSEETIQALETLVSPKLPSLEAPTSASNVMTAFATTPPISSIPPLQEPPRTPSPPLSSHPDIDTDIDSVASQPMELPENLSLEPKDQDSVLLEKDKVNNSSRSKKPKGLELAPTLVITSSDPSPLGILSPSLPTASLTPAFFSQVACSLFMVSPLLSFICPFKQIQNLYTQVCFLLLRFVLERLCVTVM
# Summary of the method: as §1
# [7] = molecular target: T4, ETV2 (Homo sapiens, UniProt O00321 1-342); details: protein: recombinant; tags: N-terminal GST; dsDNA, one strand shown
# T4 sequence: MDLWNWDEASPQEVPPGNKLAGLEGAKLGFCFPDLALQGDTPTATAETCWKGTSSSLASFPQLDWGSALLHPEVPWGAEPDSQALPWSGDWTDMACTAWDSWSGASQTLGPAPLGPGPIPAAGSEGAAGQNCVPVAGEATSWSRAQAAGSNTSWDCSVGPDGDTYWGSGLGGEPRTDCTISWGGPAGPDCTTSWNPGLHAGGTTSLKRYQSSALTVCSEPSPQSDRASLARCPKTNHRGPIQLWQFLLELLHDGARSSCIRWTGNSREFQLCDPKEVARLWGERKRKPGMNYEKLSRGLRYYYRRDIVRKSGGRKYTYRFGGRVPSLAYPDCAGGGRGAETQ
# Summary of the method: as §1
# [8] = molecular target: T5, ELF3 (Homo sapiens, UniProt P78545 1-371); details: protein: recombinant; tags: N-terminal GST; dsDNA, one strand shown
# T5 sequence: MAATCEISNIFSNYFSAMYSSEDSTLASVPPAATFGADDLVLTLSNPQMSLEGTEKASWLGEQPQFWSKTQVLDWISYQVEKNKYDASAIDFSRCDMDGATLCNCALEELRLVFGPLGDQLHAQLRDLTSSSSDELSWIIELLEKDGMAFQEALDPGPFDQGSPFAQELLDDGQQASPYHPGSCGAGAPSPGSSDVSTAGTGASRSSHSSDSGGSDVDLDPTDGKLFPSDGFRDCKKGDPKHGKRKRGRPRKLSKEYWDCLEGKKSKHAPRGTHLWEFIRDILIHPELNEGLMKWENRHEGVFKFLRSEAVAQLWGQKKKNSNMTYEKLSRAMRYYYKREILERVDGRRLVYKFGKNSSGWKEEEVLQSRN
# Summary of the method: as §1
# [9] = molecular target: CRX (Homo sapiens, UniProt O43186 1-299); details: protein: recombinant; tags: N-terminal GST; dsDNA, one strand shown
# CRX, sequence (O43186 whole entry): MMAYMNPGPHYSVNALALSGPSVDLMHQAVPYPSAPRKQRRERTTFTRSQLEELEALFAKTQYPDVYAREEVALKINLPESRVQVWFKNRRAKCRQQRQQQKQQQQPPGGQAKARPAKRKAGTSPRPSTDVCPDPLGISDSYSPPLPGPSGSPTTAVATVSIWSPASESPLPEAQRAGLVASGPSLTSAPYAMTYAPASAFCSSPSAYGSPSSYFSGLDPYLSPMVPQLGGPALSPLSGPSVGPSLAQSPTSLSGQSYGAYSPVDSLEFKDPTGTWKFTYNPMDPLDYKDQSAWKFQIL
# Summary of the method: as §1
# [10] = molecular target: ETV1 (Homo sapiens, UniProt P50549 1-477); details: protein: recombinant; tags: N-terminal GST; dsDNA, one strand shown
# ETV1, sequence (P50549 whole entry): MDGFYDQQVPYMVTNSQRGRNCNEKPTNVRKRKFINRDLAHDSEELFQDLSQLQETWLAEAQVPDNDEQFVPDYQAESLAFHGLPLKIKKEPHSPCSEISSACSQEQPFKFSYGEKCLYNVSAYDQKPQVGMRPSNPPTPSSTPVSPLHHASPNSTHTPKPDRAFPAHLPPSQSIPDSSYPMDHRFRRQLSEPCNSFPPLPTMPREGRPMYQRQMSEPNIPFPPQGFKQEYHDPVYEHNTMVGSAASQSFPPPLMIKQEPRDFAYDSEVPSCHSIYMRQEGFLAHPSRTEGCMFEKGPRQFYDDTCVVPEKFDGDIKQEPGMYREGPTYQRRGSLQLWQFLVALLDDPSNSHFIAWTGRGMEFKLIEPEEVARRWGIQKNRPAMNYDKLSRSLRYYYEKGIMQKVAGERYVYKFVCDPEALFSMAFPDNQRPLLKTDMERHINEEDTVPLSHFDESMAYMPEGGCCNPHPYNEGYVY
# Summary of the method: as §1
# [11] = molecular target: T6, ERF (Homo sapiens, UniProt P50548 1-548); details: protein: recombinant; tags: N-terminal GST; dsDNA, one strand shown
# T6 sequence: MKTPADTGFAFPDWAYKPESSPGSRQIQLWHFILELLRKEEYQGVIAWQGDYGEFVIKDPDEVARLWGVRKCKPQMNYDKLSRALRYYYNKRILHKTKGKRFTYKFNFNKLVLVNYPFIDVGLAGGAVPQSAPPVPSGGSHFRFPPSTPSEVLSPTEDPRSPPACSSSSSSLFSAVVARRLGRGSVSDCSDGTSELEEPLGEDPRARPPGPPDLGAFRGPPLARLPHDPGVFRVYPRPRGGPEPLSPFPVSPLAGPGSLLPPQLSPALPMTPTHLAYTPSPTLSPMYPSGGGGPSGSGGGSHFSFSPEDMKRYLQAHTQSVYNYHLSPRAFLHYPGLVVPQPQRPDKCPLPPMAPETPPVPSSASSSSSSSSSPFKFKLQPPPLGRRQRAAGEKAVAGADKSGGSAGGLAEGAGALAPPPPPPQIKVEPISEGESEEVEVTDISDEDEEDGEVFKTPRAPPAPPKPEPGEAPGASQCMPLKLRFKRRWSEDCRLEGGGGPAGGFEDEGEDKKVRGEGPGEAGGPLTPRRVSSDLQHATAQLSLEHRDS
# Summary of the method: as §1
# [12] = molecular target: T7, ETV3L (Homo sapiens, UniProt Q6ZN32 1-361); details: protein: recombinant; tags: N-terminal GST; dsDNA, one strand shown
# T7 sequence: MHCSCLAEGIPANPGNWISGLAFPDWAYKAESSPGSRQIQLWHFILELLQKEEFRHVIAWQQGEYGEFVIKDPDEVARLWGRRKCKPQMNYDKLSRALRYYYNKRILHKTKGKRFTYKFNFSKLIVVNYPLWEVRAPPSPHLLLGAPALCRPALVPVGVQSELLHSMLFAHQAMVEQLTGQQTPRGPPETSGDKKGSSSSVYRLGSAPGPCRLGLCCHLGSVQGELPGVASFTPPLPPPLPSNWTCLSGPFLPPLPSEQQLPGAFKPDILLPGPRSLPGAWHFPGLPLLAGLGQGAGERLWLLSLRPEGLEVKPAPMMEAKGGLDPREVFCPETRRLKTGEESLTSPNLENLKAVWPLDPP
# Summary of the method: as §1
# [13] = molecular target: T8, ETS2 (Homo sapiens, UniProt P15036 1-469); details: protein: recombinant; tags: N-terminal GST; dsDNA, one strand shown
# T8 sequence: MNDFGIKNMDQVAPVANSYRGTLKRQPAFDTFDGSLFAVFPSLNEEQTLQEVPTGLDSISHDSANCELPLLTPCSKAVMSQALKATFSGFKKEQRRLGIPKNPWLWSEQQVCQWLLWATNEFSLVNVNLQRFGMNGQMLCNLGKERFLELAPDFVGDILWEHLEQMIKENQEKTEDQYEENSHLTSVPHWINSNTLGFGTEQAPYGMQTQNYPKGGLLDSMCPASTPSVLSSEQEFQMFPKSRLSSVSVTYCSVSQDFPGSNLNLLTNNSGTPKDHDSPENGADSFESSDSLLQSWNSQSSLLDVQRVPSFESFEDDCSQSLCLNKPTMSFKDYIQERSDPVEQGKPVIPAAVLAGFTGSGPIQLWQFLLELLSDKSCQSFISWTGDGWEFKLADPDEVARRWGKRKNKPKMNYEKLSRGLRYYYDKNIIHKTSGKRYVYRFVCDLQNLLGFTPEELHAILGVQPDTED
# Summary of the method: as §1
# [14] = molecular target: T9, SPDEF (Homo sapiens, UniProt O95238 1-335); details: protein: recombinant; tags: N-terminal GST; dsDNA, one strand shown
# T9 sequence: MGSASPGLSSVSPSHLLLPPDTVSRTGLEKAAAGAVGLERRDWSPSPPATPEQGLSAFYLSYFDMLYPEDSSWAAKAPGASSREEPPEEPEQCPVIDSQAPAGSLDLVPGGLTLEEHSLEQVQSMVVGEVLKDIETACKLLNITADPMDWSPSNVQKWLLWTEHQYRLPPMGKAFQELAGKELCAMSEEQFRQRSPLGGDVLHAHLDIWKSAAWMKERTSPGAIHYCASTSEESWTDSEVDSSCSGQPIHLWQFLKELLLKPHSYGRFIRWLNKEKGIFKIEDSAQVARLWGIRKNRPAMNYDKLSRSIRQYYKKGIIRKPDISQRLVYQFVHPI
# Summary of the method: as §1
# [15] = molecular target: T10, ETV7 (Homo sapiens, UniProt Q9Y603 1-341); details: protein: recombinant; tags: N-terminal GST; dsDNA, one strand shown
# T10 sequence: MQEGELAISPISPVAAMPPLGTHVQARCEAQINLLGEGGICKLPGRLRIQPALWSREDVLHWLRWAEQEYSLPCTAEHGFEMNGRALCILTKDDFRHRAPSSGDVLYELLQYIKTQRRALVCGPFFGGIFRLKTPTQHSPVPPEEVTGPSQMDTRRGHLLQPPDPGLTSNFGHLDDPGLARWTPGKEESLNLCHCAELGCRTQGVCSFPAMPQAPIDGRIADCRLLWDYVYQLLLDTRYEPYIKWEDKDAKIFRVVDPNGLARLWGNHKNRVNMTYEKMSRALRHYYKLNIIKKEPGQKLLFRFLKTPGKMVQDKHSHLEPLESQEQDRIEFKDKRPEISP
# Summary of the method: as §1
# [16] = molecular target: T11, ELF5 (Homo sapiens, UniProt Q9UKW6-2 1-255); details: protein: recombinant; tags: N-terminal GST; dsDNA, one strand shown
# T11 sequence: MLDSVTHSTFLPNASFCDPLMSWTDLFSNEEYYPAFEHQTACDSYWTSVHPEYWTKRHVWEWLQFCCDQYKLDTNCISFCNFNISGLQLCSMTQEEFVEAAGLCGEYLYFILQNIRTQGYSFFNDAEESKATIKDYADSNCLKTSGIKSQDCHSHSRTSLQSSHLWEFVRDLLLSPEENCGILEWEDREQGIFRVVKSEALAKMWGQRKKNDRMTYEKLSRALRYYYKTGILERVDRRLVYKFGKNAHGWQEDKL
# Summary of the method: as §1
# [17] = molecular target: T12, ETV3 (Homo sapiens, UniProt P41162-2 1-143); details: protein: recombinant; tags: N-terminal GST; dsDNA, one strand shown
# T12 sequence: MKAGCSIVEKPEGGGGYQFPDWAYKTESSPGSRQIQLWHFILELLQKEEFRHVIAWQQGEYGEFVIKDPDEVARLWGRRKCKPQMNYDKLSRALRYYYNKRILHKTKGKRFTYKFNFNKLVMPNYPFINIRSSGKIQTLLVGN
# Summary of the method: as §1
# [18] = molecular target: ETV6 (Homo sapiens, UniProt P41212 1-452); details: protein: recombinant; tags: N-terminal GST; dsDNA, one strand shown
# ETV6, sequence (P41212 whole entry): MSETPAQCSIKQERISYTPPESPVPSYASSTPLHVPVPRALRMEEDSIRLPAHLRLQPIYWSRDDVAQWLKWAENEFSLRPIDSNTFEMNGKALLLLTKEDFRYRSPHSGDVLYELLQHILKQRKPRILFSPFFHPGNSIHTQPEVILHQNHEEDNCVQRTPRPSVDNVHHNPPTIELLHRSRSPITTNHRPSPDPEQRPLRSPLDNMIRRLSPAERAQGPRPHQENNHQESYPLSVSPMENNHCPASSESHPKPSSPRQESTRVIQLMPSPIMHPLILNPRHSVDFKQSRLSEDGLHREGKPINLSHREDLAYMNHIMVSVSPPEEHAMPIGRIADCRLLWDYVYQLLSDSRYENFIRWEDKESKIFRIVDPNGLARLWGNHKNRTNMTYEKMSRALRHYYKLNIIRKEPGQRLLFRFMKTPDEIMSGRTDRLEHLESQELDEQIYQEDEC
# Summary of the method: as §1
sequence,measurement,setting,value
GTCTTT,binding signal,[1],"1.14 fold enrichment (6-mer frequency, TF over GST control)"
same,binding signal,[2],"1.22 fold enrichment (6-mer frequency, TF over GST control)"
same,binding signal,[3],"1.22 fold enrichment (6-mer frequency, TF over GST control)"
same,binding signal,[4],"1.26 fold enrichment (6-mer frequency, TF over GST control)"
same,binding signal,[5],"1.22 fold enrichment (6-mer frequency, TF over GST control)"
same,binding signal,[6],"1.21 fold enrichment (6-mer frequency, TF over GST control)"
same,binding signal,[7],"1.12 fold enrichment (6-mer frequency, TF over GST control)"
same,binding signal,[8],"1.27 fold enrichment (6-mer frequency, TF over GST control)"
same,binding signal,[9],"1.24 fold enrichment (6-mer frequency, TF over GST control)"
same,binding signal,[10],"1.13 fold enrichment (6-mer frequency, TF over GST control)"
same,binding signal,[11],"1.27 fold enrichment (6-mer frequency, TF over GST control)"
same,binding signal,[12],"1.27 fold enrichment (6-mer frequency, TF over GST control)"
same,binding signal,[13],"1.26 fold enrichment (6-mer frequency, TF over GST control)"
same,binding signal,[14],"1.17 fold enrichment (6-mer frequency, TF over GST control)"
same,binding signal,[15],"1.28 fold enrichment (6-mer frequency, TF over GST control)"
same,binding signal,[16],"1.31 fold enrichment (6-mer frequency, TF over GST control)"
same,binding signal,[17],"1.26 fold enrichment (6-mer frequency, TF over GST control)"
same,binding signal,[18],"1.24 fold enrichment (6-mer frequency, TF over GST control)"
